Experimental data published in PubChem BioAssay AID1159580 (chemical genetic matrix, 2015).
Values joined by “and” are separate entries in the source; they are usually repeats but may differ in a detail not shown here. Equal values may be shown once. Among all 5,500 compounds or so, about 2,000 (36%) were called active. Roughly 18% stayed inconclusive and do not appear here. No stated cut-off is given here; in the data, active means normalized growth mostly below about 0.91 (no sharp cut-off); inconclusive means no clear call, values can overlap the other calls; inactive means mostly above about 0.92. The list shows a part of the results.

Test: chemical genetic growth profiling, strain panel (AID 1159580);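 further: tested at 20 µM; growth read once vehicle control cultures reached saturation at 30 °C; 1 = growth at the plate median or of vehicle wells; lower values mean less growth of the strain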
Conditions: S. cerevisiae deletion strains, growth OD

Measured: normalized growth

CC1(C)OC(=O)NC1=O
inactive: locus YAL021C, strain ccr4, hits give low values 0.996 | locus YAL026C, strain drs2, hits give low values 0.976 | locus YAL030W, strain snc1, hits give low values 1.01 | locus YBL061C, strain skt5, hits give low values 1.02 | locus YBR009C, strain hhf1, hits give low values 1 | locus YBR021W, strain FUR4, hits give low values 0.996 | locus YBR023C, strain chs3, hits give low values 1.01 | locus YBR171W, strain sec66, hits give low values 1.01 | locus YBR229C, strain ROT2, hits give low values 0.984 | locus YBR231C, strain swc5, hits give low values 1.04 | locus YBR279W, strain paf1, hits give low values 1.01 | locus YCL011C, strain gbp2, hits give low values 1 | locus YCL016C, strain dcc1, hits give low values 1 | locus YCL029C, strain bik1, hits give low values 0.969 | locus YCL069W, strain vba3, hits give low values 1 | locus YCR088W, strain abp1, hits give low values 0.994 | locus YDL005C, strain med2, hits give low values 0.997 | locus YDL035C, strain GPR1, hits give low values 1.04 | locus YDL040C, strain nat1, hits give low values 1.01 | locus YDL074C, strain BRE1, hits give low values 0.986 | locus YDL101C, strain DUN1, hits give low values 0.981 | locus YDL134C, strain PPH21, hits give low values 1.02 | locus YDL185W, strain tfp1, hits give low values 0.979 | locus YDL192W, strain arf1, hits give low values 0.985 | locus YDR001C, strain nth1, hits give low values 0.992 | locus YDR069C, strain doa4, hits give low values 1.03 | locus YDR101C, strain arx1, hits give low values 1 | locus YDR137W, strain rgp1, hits give low values 1 | locus YDR159W, strain sac3, hits give low values 0.983 | locus YDR162C, strain NBP2, hits give low values 1.01 | locus YDR195W, strain ref2 1.01 | locus YDR297W, strain sur2, hits give low values 1.02 | locus YDR318W, strain mcm21, hits give low values 0.98 | locus YDR334W, strain swr1, hits give low values 0.993 | locus YDR335W, strain msn5, hits give low values 1.02 | locus YDR388W, hits give low values 0.98 | locus YDR392W, strain spt3, hits give low values 0.944 | locus YDR502C, strain sam2, hits give low values 0.994 | locus YEL003W, strain gim4, hits give low values 1 | locus YEL037C, strain rad23, hits give low values 0.992 | locus YEL061C, strain CIN8 (second series), hits give low values 0.991 | locus YEL061C, strain CIN8, hits give low values 0.991 | locus YER015W, strain faa2, hits give low values 1.01 | locus YER016W, strain bim1, hits give low values 1.01 | locus YER110C, hits give low values 0.965 | locus YER111C, strain swi4, hits give low values 0.993 | locus YER155C, strain BEM2 (second series), hits give low values 0.972 | locus YER155C, strain BEM2, hits give low values 0.994 | locus YER167W, strain BCK2, hits give low values 0.997 | locus YFR010W, strain ubp6, hits give low values 1.03 | locus YGL078C, strain dbp3, hits give low values 0.975 | locus YGL086W, strain mad1, hits give low values 1 | locus YGL167C, strain pmr1, hits give low values 1.01 | locus YGL173C, strain kem1, hits give low values 1.04 | locus YGL227W, strain vid30, hits give low values 0.968 | locus YGL240W, strain doc1, hits give low values 1.02 | locus YGL248W, strain PDE1, hits give low values 0.985 | locus YGL253W, strain hxk2, hits give low values 1.01 | locus YGR078C, strain PAC10, hits give low values 0.992 | locus YGR135W, strain pre9, hits give low values 0.958 | locus YGR252W, strain gcn5, hits give low values 0.969 | locus YHR013C, strain ard1, hits give low values 1.01 | locus YHR027C, strain rpn1, hits give low values 1.01 | locus YHR030C, strain SLT2, hits give low values 0.994 and 1.03 | locus YHR079C, strain IRE1 (second series), hits give low values 0.983 | locus YHR079C, strain IRE1, hits give low values 1.02 | locus YHR094C, strain hxt1, hits give low values 0.972 | locus YHR129C, strain ARP1, hits give low values 0.998 | locus YHR142W, strain chs7, hits give low values 1 | locus YHR200W, strain rpn10, hits give low values 0.981 | locus YIL066C, strain RNR3, hits give low values 0.993 | locus YIL073C, strain SPO22, hits give low values 0.952 | locus YIL125W, strain kgd1, hits give low values 0.988 | locus YIR030C, strain dcg1, hits give low values 0.972 | locus YJL092W, strain hpr5, hits give low values 0.989 | locus YJL095W, strain BCK1 (second series), hits give low values 1.01 | locus YJL095W, strain BCK1, hits give low values 0.981 and 0.994 | locus YJL115W, strain asf1, hits give low values 0.992 | locus YJL129C, strain trk1, hits give low values 0.94 | locus YJL134W, strain LCB3, hits give low values 0.992 | locus YJL154C, strain vps35, hits give low values 0.995 | locus YJL164C, strain tpk1, hits give low values 0.994 | locus YJL166W, strain qcr8, hits give low values 1.03 | locus YJL168C, strain set2, hits give low values 0.974 | locus YJL187C, strain SWE1 (second series), hits give low values 0.98 | locus YJL187C, strain SWE1, hits give low values 1.02 | locus YJR043C, strain POL32, hits give low values 1.03 | locus YJR066W, strain TOR1, hits give low values 0.957
